PubChem BioAssay
Values joined by “and” are separate entries in the source; they are usually repeats but may differ in a detail not shown here. Equal entries are not always repeated. Active and inactive are the calls of the source. Cut-off read from the data, not from the text of the source, unless noted: active = inhibition above about 80%; inactive = the rest.

How the values were obtained:
[1] = molecular target: NAD(+) hydrolase SARM1 (Homo sapiens) (UniProt Q6SZW1); experiment: blocking NAD cleavage by SARM1 SAM-TIR – cell lysate, NAD-Glo luminescence (AID 1508614;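 active = compound whose remaining NAD level is above about 45 nM, limit read from the data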;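 note: higher remaining NAD means stronger inhibition of SARM1 NADase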); settings: SAM-TIR HEK293T lysate NADase, at 1 µM, stronger effect = higher value
[2] = molecular target: Mitogen-activated protein kinase 7 (Homo sapiens) (UniProt Q13164); experiment: Gal4-ERK5 driven luciferase induction – cell-based, HTS, primary screen (AID 1508626;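 active = luciferase signal above three times the same-plate solvent-only control wells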;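 note: luciferase driven by Gal4-ERK5 fusion binding five Gal4 sites before minimal TATA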); settings: HeLa Gal4-ERK5 transactivation, 18 h, at 5 µM, stronger effect = higher value
[3] = galactose survival enhancers in mitochondrial complex I cybrids – cell-based, galactose medium, ATP luminescence, primary screen (AID 1645843;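 active = z-score of at least 1.8 in each of two replicates, scored against plate mean and spread of sample wells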;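 note: positive z means more ATP and so rescue of galactose-driven cybrid death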); settings: complex I mutant cybrid cells, 72 h, stronger effect = higher value
[4] = growth inhibition, single agent or in combination, cell-based, chromothripsis tumors, cisplatin or BGB combos (AID 1671449); settings: LFS_MB_P medulloblastoma cells;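 note: cells exposed for 96 hours; 0% = vehicle DMSO and 100% = killing by high DMSO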
[5] = growth inhibition, single agent and combos, cell-based, chromothripsis tumors, cisplatin or BGB combos (AID 1671450); settings: HDN33 neuroblastoma cells, stronger effect = higher value;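 note: cells exposed to compound for four days; 0% = vehicle DMSO and 100% = cell killing by high DMSO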
[6] = growth inhibition, single agents and combos, ICB984, cell-based, cisplatin or BGB combos, synergistic combos for chromothripsis tumors (AID 1671451; call rule not given here;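 note: cells exposed for 96 hours before readout; 0% = vehicle DMSO and 100% = killing by high DMSO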); settings: ICB984 medulloblastoma cells, drug combinations, stronger effect = higher value
[7] = growth inhibition, single agents and combos, LFS_MB_1R, cell-based, cisplatin or BGB combos, synergistic combos for chromothripsis tumors (AID 1671452); settings: LFS_MB_1R medulloblastoma cells, stronger effect = higher value;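 note: cells exposed for 96 hours before readout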
[8] = growth inhibition, single agents and combos, HTB85, cell-based, BGB or cisplatin IC20 combos, synergistic combos for chromothripsis tumors (AID 1671453); settings: HTB85 osteosarcoma cells, drug combinations, stronger effect = higher value;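 note: cells exposed for 96 hours before readout; 0% = vehicle DMSO and 100% = high DMSO killing control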
[9] = growth inhibition, single agents and combos, CRL2098, cell-based, BGB or cisplatin IC20 combos, synergistic combos for chromothripsis tumors (AID 1671454); settings: CRL2098 osteosarcoma cells, drug combinations, stronger effect = higher value;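 note: cells exposed for 96 h before readout; 0% = vehicle DMSO and 100% = killing by high DMSO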
[10] = growth inhibition, single agents and combos, HD-MB03, cell-based, BGB or cisplatin IC20 combos, synergistic combos for chromothripsis tumors (AID 1671455; in the data active = inhibition above about 83%;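 note: 0% = vehicle DMSO and 100% = high DMSO as cytotoxic control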); settings: HD-MB03 medulloblastoma cells, stronger effect = higher value
[11] = growth inhibition, single agents and combos, UWB1.289, cell-based, BGB or cisplatin combos, synergistic combos for chromothripsis tumors (AID 1671456); settings: UWB1.289 ovarian carcinoma cells, stronger effect = higher value;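 note: cells exposed to compound for four days; 0% = vehicle DMSO and 100% = killing by high DMSO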
[12] = growth inhibition, single agents and combos, LFS_MB_2R, cell-based, cisplatin combos, synergistic combos for chromothripsis tumors (AID 1671457); settings: LFS_MB_2R medulloblastoma cells, stronger effect = higher value;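 note: cells exposed to compound for four days before readout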
[13] = growth inhibition, MDA-MB-436, cell-based, BGB or cisplatin combos, synergistic combos for chromothripsis tumors (AID 1671458; call rule not given here;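 note: cells exposed for 96 hours; 0% = vehicle DMSO and 100% = killing by high DMSO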); settings: MDA-MB-436 breast carcinoma growth inhibition, drug combinations, stronger effect = higher value
[14] = UWB1.289_BRCA1 ovarian cancer growth, cell-based, BGB or cisplatin combinations (AID 1671459); settings: UWB1.289 BRCA1 ovarian carcinoma, drug combinations, stronger effect = higher value
[15] = drug combination toxicity in non-malignant astrocytes – cell-based, BGB or cisplatin IC20 combos, cytotoxicity control for chromothriptic childhood tumor combination screen (AID 1671460); settings: Human astrocytes, viability inhibition, drug combinations, at 0.5 µM, stronger effect = higher value;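 note: cells exposed to compounds for 96 hours before viability readout; 0% = vehicle and 100% = killing control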
[16] = BT084 cell growth, single and combined drugs, ICGC_MB145, cisplatin and BGB IC40 combos (AID 1671461); settings: BT084 medulloblastoma cells, drug combinations, stronger effect = higher value;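 note: cells exposed to drugs for 96 hours; 0% = vehicle DMSO and 100% = high DMSO full killing control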
[17] = RCMB18 cell growth, single agent and combined, cisplatin and BGB IC40 combos (AID 1671462); settings: RCMB18 medulloblastoma cells, stronger effect = higher value;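 note: cells exposed to compound for four days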
[18] = CRL1545 cell growth, single agent and combined, cisplatin and BGB IC20 combos (AID 1671464); settings: CRL1545 osteosarcoma cells, stronger effect = higher value;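 note: cells exposed to compound for 96 hours before readout; 0% = vehicle DMSO and 100% = high DMSO killing control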
[19] = measured here: combination with BGB IC40, at 0.05 µM
[20] = measured here: with BGB IC20 combination, at 0.5 µM
[21] = measured here: with cisplatin IC20 combination, at 0.5 µM
[22] = measured here: combination with cisplatin, at 0.5 µM
[23] = measured here: combination with cisplatin, at 5 µM

NAD(+) hydrolase SARM1 (Homo sapiens), sequence (Q6SZW1 whole entry, looked up, the tested form may be a part): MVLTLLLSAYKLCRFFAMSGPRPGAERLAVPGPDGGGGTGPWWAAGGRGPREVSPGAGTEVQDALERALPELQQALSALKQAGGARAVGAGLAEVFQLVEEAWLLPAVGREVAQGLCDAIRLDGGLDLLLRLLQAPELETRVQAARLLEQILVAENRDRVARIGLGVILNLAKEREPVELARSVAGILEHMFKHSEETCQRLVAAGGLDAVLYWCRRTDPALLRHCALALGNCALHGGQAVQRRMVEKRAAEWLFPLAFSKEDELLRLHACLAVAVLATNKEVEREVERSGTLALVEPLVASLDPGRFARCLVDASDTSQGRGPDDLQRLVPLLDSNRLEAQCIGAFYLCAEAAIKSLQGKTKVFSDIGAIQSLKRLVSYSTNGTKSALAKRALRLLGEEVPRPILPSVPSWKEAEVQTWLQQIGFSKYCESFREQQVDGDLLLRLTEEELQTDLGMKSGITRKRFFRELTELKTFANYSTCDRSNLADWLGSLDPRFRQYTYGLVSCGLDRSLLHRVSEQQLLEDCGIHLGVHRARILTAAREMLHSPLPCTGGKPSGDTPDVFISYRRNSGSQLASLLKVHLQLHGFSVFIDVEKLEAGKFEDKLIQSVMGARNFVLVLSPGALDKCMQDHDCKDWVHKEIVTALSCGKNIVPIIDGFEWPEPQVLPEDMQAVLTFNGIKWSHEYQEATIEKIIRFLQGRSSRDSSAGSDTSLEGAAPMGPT
Mitogen-activated protein kinase 7 (Homo sapiens), sequence (Q13164 whole entry, looked up, the tested form may be a part): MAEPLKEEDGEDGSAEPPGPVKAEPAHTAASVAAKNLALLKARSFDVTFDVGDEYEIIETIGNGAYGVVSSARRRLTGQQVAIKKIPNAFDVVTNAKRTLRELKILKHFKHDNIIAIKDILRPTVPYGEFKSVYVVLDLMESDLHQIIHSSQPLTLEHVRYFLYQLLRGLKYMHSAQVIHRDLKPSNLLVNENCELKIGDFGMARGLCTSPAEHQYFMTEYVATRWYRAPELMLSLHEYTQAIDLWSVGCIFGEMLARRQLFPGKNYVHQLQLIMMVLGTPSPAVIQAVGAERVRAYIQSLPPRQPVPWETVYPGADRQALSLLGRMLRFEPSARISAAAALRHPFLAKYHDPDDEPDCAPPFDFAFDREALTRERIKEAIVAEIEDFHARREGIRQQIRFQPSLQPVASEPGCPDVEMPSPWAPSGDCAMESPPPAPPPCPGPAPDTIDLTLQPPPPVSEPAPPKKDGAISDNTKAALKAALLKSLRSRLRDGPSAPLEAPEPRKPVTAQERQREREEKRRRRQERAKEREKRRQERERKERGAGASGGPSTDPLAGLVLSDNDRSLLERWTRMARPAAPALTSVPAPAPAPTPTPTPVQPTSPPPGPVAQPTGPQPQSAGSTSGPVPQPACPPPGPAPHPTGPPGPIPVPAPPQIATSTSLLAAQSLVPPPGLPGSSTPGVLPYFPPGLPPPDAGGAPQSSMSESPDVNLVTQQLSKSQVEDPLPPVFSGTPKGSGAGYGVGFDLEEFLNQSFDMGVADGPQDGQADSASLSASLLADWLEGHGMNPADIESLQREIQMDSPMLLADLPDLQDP

CCn1cc(C(=O)O)c(=O)c2cc(F)c(N3CCNC(C)C3)c(F)c21 (stereo unspecified)
remaining NAD [1]: 10 nM (inactive)
luciferase signal [2]: 36 AU (inactive)
z-score [3]: 0.475 (inactive) and -0.065 (inactive)
inhibition ([4]; at 0.5 µM, stronger effect = higher value): -15.3% (inactive) and -10.6% (inactive)
inhibition ([4]; measured here: combination with BGB IC20, at 0.005 µM): -5.89% and -31.7%
inhibition ([4]; measured here: combination with BGB IC40, at 0.005 µM): -27.7% and -17%
inhibition [4, 19]: -32.7% and -10.2%
inhibition ([4]; measured here: combination with cisplatin, at 0.5 µM, stronger effect = higher value): -27.9% and -16%
inhibition ([4]; measured here: combination with cisplatin, at 5 µM, stronger effect = higher value): -19.1% and -19.2%
inhibition ([5]; BGB combo, at 5 µM): -42.8% and -11.5%
inhibition ([5]; at 0.5 µM): -39.6% (inactive) and -19.9% (inactive)
inhibition ([5]; cisplatin combo, at 5 µM): -22.1% and -6.52%
inhibition [5, 20]: -33.5% and -33.9%
inhibition [5, 21]: -40.2% and -6.39%
inhibition ([5]; single agent, at 5 µM): -51.7% and -21.7%
inhibition ([6]; BGB IC20 combo, at 0.005 µM): -2.68% and 6.83%
inhibition ([6]; BGB IC40 combo, at 0.005 µM): -5.47% and -12.9%
inhibition ([6]; BGB IC40 combo, at 0.05 µM): -30.9% and -16.1%
inhibition ([6]; at 0.5 µM): -32.8% (inactive) and -22.8% (inactive)
inhibition ([6]; cisplatin combo, at 0.05 µM): -34.5% and -19.4%
inhibition ([6]; cisplatin combo, at 0.5 µM): -41.4% and -25.5%
inhibition ([6]; cisplatin combo, at 5 µM): -38.8% and -8.31%
inhibition ([6]; measured here: 5 uM single agent, at 5 µM): -28.6% and -13.7%
inhibition ([7]; at 0.5 µM): -35.3% (inactive) and -9.61% (inactive)
inhibition [7, 19]: -24.9% and -19.8%
inhibition [7, 22]: -39.3% and -32.8%
inhibition [7, 23]: -53.1% and -17.8%
inhibition ([8]; at 0.5 µM): -42.2% (inactive) and 22% (inactive)
inhibition ([8]; measured here: with BGB IC20, at 0.5 µM): -50.9% and 58.5%
inhibition ([8]; measured here: with BGB IC20, at 5 µM): -41.8% and 56%
inhibition ([8]; measured here: with cisplatin IC20, at 0.5 µM): -43.1% and 12.8%
inhibition ([8]; measured here: with cisplatin IC20, at 5 µM): -15.2% and -22.2%
inhibition ([8]; single agent, at 5 µM): -37.9% and -11.7%
inhibition ([9]; at 0.5 µM): -101% (inactive) and -12.1% (inactive)
inhibition ([9]; measured here: combination with BGB at IC20, at 0.5 µM): -94% and -48.1%
inhibition ([9]; measured here: combination with cisplatin at IC20, at 0.5 µM): -123% and -10.4%
inhibition ([10]; at 0.5 µM): -11.4% (inactive) and -9.63% (inactive)
inhibition ([10]; measured here: combo with BGB at IC20, at 0.5 µM): -10.9% and -2.68%
inhibition ([10]; measured here: combo with cisplatin at IC20, at 0.5 µM): -12.2% and -16.4%
inhibition ([11]; at 0.5 µM): -5.87% (inactive) and 3.27% (inactive)
inhibition ([11]; measured here: inhibition with BGB combination, at 0.05 µM): -15.8% and -6.81%
inhibition ([11]; measured here: inhibition with cisplatin combination, at 0.05 µM): -31.3% and -16.8%
inhibition ([12]; at 0.5 µM): -11.7% (inactive) and -17.4% (inactive)
inhibition [12, 22]: -16.5% and -22.2%
inhibition [12, 23]: -74.9% and -58.2%
inhibition ([13]; at 0.5 µM): -41.7% (inactive) and -18.1% (inactive)
inhibition ([13]; measured here: BGB combination, at 0.5 µM): -27.8% and -13.8%
inhibition ([13]; measured here: BGB combination, at 5 µM): -28.2% and -9.38%
inhibition ([13]; measured here: cisplatin combination, at 0.5 µM): -66.9% and -25.1%
inhibition ([13]; measured here: cisplatin combination, at 5 µM): -19.8% and -29.7%
inhibition ([14]; BGB combination, concentration series, at 5 µM): -32.2% and -2.47%
inhibition ([14]; at 0.5 µM): -9.31% (inactive) and 2.01% (inactive)
inhibition ([14]; cisplatin combination, concentration series, at 5 µM): -6.73% and 11.3%
inhibition [15]: -10.6% (inactive) and 4.2% (inactive)
inhibition ([15]; measured here: combo with BGB IC20): -11.6% and -0.829%
inhibition ([15]; measured here: combo with cisplatin IC20): -24.3% and -1.68%
inhibition ([16]; at 0.5 µM): -29.5% (inactive) and -34.2% (inactive)
inhibition ([16]; cisplatin combination, at 0.5 µM): -4.32% and -19.8%
inhibition ([16]; cisplatin combination, at 5 µM): -10.2% and -20.4%
inhibition ([16]; measured here: BGB IC40 combination 0.05 uM, at 0.05 µM): -19.8% and -12.4%
inhibition ([16]; single agent, at 5 µM): -14.7% and -12.9%
inhibition ([17]; at 0.5 µM): -20.2% (inactive) and -5.16% (inactive)
inhibition ([17]; cisplatin combo, at 5 µM): -24.3% and 18.4%
inhibition ([17]; measured here: BGB IC40 combination, at 0.05 µM): -16.8% and -25.7%
inhibition [17, 22]: -27.2% and 7.44%
inhibition ([17]; single agent, at 5 µM): -21.5% and -4.86%
inhibition ([18]; at 0.5 µM): -53.2% (inactive) and 15% (inactive)
inhibition [18, 20]: -48% and 1.95%
inhibition [18, 21]: -59.3% and 19.8%
inhibition ([18]; single agent, at 0.05 µM): -84.2% and 11.3%
inhibition ([18]; single agent, at 5 µM): -56% and 4.55%
